Screen size: about 96,000 compounds; fewer than 10 were called active.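 Rule for the calls: active = activation factor of at least 2 at 5 µM in the primary screen; inactive = the rest.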 A selection follows.
Each compound was assayed against Cytochrome P450 2C19 (Homo sapiens) (UniProt P33261) (assay: enhancers of cytochrome P450 2C19 turnover – biochemical, luminescence, primary screen (AID 1025;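 note: 0 = wells with 2.5 mM tranylcypromine and 1 = vehicle-only wells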)). Conditions: recombinant CYP2C19, luciferin-H EGE luminescence; at 5 µM; hits give high values; 0 = fully inhibited enzyme, 1 = untreated enzyme.
Cytochrome P450 2C19 (Homo sapiens), sequence (P33261 whole entry, looked up): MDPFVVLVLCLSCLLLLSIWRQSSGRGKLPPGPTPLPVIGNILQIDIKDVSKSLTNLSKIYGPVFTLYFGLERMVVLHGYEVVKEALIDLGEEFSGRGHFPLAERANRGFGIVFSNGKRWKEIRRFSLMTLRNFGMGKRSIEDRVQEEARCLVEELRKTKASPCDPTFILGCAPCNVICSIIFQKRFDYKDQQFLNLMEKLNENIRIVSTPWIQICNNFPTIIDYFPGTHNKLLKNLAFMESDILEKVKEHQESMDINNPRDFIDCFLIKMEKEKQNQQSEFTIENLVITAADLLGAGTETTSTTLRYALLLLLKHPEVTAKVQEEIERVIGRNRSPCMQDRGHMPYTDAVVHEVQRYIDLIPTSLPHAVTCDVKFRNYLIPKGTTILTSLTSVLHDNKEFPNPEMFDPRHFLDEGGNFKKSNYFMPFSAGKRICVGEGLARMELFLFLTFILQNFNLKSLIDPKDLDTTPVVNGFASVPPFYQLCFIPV

Activation factor, inactive:
CCC(C)NC(=O)c1c(N)n(/N=C/c2cccs2)c2nc3ccccc3nc12 (centres undefined) 0.9
Cc1ccc(C(=O)N2CCN(C(=O)N3CCOCC3)CC2)cc1 0.9
Cc1cccc(NC(=O)/C(=C\c2ccco2)NC(=O)c2ccccc2)c1 0.9
CC(C)Oc1ccc(CCc2n[nH]c(=S)n2Cc2ccccc2)cc1 0.8
CCOC(=O)/C(=C\c1ccc([N+](=O)[O-])cc1)C(=O)c1cc(C(C)=O)c(Nc2ccccc2)s1 0.4
CCOc1cccc(SCc2noc(C(=O)NC(C)C)c2C(=O)O)c1 0.9
Cc1cccc(C(=O)NCCCN2CCCC2=O)c1 0.8
COc1ccc(C(=O)NNC(=O)c2cnccn2)cc1[N+](=O)[O-] 0.9
Cc1cc(=O)[nH]c(SCc2cccc(F)c2)n1 0.9
COc1ccc(NC(=O)/C(Cl)=C(/Cl)S(=O)Cc2ccc(C)cc2)cn1 (centres undefined) 0.7
COc1ccc(/C=C2\CCCC3C2=NN(C(=O)c2scnc2C)C3c2ccc(OC)cc2)cc1 (centres undefined) 0.7
Cc1ccccc1-n1nc(C)c2cc(C(=O)NC3CC3)sc21 0.4
Cc1onc(-c2c(Cl)cccc2Cl)c1C(=O)c1c[nH]c(C(=O)NC2CC2)c1 1
Cc1cccc(C(=O)Nc2ccc(C(=O)/C=C/c3cccs3)cc2)c1 1
CCOc1ccc(S(=O)(=O)NCCSc2ccccc2)cc1 0
CN(C)S(=O)(=O)c1ccc(N2CCCC2)c(C(=O)NCc2ccccc2)c1 0.4
COc1ccc(C(=O)Nc2nc(-c3ccc(OC)cc3)c(-c3ccc([N+](=O)[O-])cc3)s2)cc1 0.9
Cc1nn(Cc2ccccc2Cl)c(C)c1NC(=O)Cn1nc([N+](=O)[O-])c(Cl)c1C 1
COC(=O)Nc1sc2nc(C)cc(C)c2c1-n1cccc1 0.8
CCCc1nnc(NC(=O)c2cccs2)s1 0.9
O=C1Nc2ccc(Br)cc2/C1=N/N=C/C1=C(N2CCOCC2)C(=C\c2ccccc2)/CC1 1
O=C(N/N=C\c1cccc(Br)c1)c1ccccc1-n1cccc1 0.3
CC(=O)N1Cc2ccccc2CC1C(=O)O (centres undefined) 1.2
O=C(c1cccc(N2CCCC2=O)c1)N1CCOCC1 1.1
Cc1nn(CCOc2ccccc2)c(=O)n1-c1ccccc1F 0.5
O=C(NCc1ccccc1)[C@@H]1CSC2c3ccccc3C(=O)N21 (some centres undefined) 0.2
N=c1ccn(CC(=O)NC(N)=O)c2ccccc12 1.1
CCC(=O)c1c[nH]c(C(=O)NCC2CCCO2)c1 (centres undefined) 1
COc1ccc(Nc2nc(Cl)nc(NCc3ccco3)n2)cc1 1
CN(C)/C=C/C(=O)c1ccccc1F 1.1
C=CCn1c(Cn2nnc3ccccc32)nnc1SCC(=O)N/N=C/c1cc(Br)cc(OC)c1O 0.8
COC(=O)CCSc1cc([N+](=O)[O-])cc2c1c(C1OCCS1)nn2-c1ccccc1 (centres undefined) 0.9
NC(=O)c1nsc(C(=O)N(CC(=O)NCc2ccc(F)cc2)Cc2ccco2)c1N 0.8
CCNC(=O)NC(=O)C(C)OC(=O)c1cc(S(=O)(=O)N2CCCCCC2)ccc1OC (centres undefined) 0.3
CCOC(=O)c1c(-c2ccccc2)csc1NC(=S)NC(=O)c1ccccc1 1.1
CCCNC(=O)c1ccccc1NC(=O)CSCc1ccc(OC)cc1 0.5
CC(C)NC(=O)C(=O)N/N=C/c1ccco1 1.1
CC(C)CCNC(=O)CC1C(=O)N(Cc2ccccc2)C(C)c2nc3ccccc3n21 (centres undefined) 0.1
CCCCc1nc(NCCN)c(C#N)c2c1CSC(C)(C)C2 0.7
Cc1ccc(S(=O)(=O)NCC(C)NS(C)(=O)=O)cc1 (centres undefined) 0.8
O=C(Nc1ccc(Sc2ccc(Br)cc2)cc1)c1ccco1 0.9
CCCn1nnnc1NC(=O)COc1ccc(Cl)cc1C 0.3
Cc1ccc(N(CC(=O)Nc2cccc(N(C)S(C)(=O)=O)c2)S(C)(=O)=O)cc1 1
O=C(NCCCCCCNC(=O)NCc1ccco1)NCc1ccco1 1.1
CCCCNC(=O)CCn1c(=S)[nH]c2cc3c(cc2c1=O)OCO3 0.6
CCC(=O)OCc1c(C(F)(F)F)nn(C)c1Oc1cccc(C(F)(F)F)c1 0.4
COc1ccc(N(CC(=O)N/N=C/c2cccs2)S(=O)(=O)c2ccc(OC)c(OC)c2)cc1 0
CCc1c(C)sc(NC(=O)c2cccs2)c1C(N)=O 0.2
Cc1nnc(NCCO)c2ccccc12 0.9
COc1cc(/C=N/NC(=O)Nc2ccccc2)ccc1OCCOc1ccccc1C 1
Cc1[nH]nc(-c2ccc(OCc3cnn(-c4ccccc4)c3)cc2O)c1Oc1ccc(Cl)cc1 0.8
COc1ccc2c(c1)SC(C)CC2=O (centres undefined) 0.2
COC(=O)Nc1ccc(S(=O)(=O)N2CCN(CCN3C(=O)C4C5C=CC(C5)C4C3=O)CC2)cc1 (centres undefined) 0.9
Cc1ccc(O)c(CNc2nc3ccccc3n2C)c1 0.6
CSc1ccc(CCNC(=O)C2CCN(c3nnc(-n4cccc4)s3)CC2)cc1 0.7
O=C(CCc1ccc(S(=O)(=O)NC2CCCCC2)cc1)NCc1ccccc1 0.4
O=c1[nH]c2c(c(=O)n1Cc1ccccc1)CCC2 1
Cc1ccc2nc(/C(C#N)=C\c3ccc(OC(=O)c4cccs4)cc3)[nH]c2c1 0.5
O=C(/C=C/c1ccccc1)c1ccoc1 0.7
CN1C2CCC1/C(=C\c1ccccc1Cl)C(=O)/C2=C\c1ccccc1Cl 1.1
CC(N=Cc1nc(-c2ccccc2)oc1O)c1ccccc1 (centres undefined) 0.3
O=C(NCN1CCN(CCO)CC1)c1cnccn1 1.1
CC(Oc1ccc(Cl)cc1Cl)C(=O)/C=C/N(C)C (centres undefined) 0.4
CN(C)/C=C(\C#N)C(=O)c1cccnc1Oc1cccc(F)c1 0.6
